In PubChem BioAssay:
Calls of active or inactive are those of the source.

Assays:
[1] = small molecules captured by biotinylated probe aFSTL3 – biochemical, small-molecule microarray, fluorescence 635/667, stem cell growth factor project, primary screen (AID 1064); conditions: higher = more signal;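 note: measures binding of the biotinylated anti-FSTL3 antibody to printed compounds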
[2] = binders from COS7 lysate, DM2A8 probe, primary screen, torsin A project, cell lysate, small-molecule microarray, fluorescence 635/667 (AID 1065); conditions: higher = more signal, COS7 lysate expressing mutant human TOR1A
[3] = small molecules captured by biotinylated probe aFGF2 – biochemical, small-molecule microarray, fluorescence 635/667, stem cell growth factor project, primary screen (AID 1067); conditions: higher = more signal;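 note: measures binding of biotinylated aFGF2 protein to printed compounds on slides; z-score merges feature fluorescence and signal-to-noise across triplicate slides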
[4] = small molecules captured by biotinylated probe aFGF10 – biochemical, small-molecule microarray, fluorescence 635/667, stem cell growth factor project, primary screen (AID 1071); conditions: higher = more signal;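 note: score merges 667 nm spot intensity and signal to noise from triplicate slides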
[5] = target: Neurogenic locus notch homolog protein 2 (Homo sapiens) (UniProt Q04721); assay: small molecules binding Notch2 protein – biochemical, small-molecule microarray, 635 nm fluorescence, stem cell growth factors, primary screen (AID 1073); conditions: higher = more signal
Sequence of Neurogenic locus notch homolog protein 2 (Homo sapiens) (Q04721 whole entry, looked up, canonical isoform): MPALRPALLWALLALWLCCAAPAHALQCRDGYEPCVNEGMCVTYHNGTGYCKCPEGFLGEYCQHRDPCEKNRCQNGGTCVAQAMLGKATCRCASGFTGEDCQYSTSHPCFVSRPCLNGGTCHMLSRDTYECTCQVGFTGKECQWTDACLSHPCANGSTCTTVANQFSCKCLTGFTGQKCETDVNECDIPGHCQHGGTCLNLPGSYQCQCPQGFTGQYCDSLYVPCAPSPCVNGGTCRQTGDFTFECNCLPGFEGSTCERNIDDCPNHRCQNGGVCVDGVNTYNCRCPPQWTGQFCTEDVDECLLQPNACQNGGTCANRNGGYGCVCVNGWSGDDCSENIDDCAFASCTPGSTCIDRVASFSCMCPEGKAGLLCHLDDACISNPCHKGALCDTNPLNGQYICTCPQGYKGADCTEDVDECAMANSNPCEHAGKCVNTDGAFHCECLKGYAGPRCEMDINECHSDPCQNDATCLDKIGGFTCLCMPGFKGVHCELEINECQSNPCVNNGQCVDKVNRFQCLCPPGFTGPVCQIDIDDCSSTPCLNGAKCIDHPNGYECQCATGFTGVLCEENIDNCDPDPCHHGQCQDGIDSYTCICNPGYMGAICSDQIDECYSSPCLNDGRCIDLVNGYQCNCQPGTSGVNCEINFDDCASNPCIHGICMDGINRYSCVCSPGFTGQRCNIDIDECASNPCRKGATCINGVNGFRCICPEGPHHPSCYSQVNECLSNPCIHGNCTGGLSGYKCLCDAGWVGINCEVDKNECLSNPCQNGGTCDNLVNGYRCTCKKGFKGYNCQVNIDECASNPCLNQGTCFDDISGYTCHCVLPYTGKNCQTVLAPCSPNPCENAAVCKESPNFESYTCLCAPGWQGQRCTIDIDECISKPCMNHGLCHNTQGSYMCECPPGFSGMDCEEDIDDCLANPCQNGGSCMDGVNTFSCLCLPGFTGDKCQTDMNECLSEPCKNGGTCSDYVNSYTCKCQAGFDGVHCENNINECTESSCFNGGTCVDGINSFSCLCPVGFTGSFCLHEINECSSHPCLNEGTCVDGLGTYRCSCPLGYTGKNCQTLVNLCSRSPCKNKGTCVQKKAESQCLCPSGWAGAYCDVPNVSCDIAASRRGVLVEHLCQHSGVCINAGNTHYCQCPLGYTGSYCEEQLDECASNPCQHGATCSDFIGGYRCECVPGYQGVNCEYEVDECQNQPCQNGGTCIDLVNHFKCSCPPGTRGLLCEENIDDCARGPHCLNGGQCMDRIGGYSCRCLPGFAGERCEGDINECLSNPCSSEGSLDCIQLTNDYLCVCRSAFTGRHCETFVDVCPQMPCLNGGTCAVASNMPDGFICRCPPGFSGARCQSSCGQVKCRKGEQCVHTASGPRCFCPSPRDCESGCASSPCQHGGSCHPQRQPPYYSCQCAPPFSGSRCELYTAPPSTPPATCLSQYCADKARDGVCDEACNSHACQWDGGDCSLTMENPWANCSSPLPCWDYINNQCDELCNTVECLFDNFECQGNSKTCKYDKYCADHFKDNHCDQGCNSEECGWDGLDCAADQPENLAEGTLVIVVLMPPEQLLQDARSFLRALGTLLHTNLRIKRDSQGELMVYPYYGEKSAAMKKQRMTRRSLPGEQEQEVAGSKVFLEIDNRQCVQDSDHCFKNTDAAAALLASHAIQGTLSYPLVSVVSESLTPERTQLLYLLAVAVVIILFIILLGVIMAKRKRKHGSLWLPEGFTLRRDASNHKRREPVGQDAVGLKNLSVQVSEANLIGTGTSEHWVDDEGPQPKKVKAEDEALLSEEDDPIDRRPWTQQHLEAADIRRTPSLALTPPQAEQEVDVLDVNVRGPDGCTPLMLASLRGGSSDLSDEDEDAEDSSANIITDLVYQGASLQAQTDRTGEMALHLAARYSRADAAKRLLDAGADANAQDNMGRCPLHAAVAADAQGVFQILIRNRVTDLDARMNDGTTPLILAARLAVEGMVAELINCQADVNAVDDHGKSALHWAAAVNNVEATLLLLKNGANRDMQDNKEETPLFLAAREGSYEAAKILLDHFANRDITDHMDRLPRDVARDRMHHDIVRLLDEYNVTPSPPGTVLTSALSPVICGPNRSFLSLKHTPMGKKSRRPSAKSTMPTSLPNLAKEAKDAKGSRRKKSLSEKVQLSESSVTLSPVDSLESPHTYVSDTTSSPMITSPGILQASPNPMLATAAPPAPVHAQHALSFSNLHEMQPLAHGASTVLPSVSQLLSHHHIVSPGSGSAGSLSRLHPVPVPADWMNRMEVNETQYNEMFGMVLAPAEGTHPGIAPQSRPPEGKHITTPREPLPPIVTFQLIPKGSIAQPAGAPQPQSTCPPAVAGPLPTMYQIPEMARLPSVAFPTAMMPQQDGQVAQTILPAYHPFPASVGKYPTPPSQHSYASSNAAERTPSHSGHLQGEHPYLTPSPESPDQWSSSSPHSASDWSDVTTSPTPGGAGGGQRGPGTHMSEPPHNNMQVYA

[6] = target: Pro-neuregulin-1, membrane-bound isoform (Homo sapiens) (UniProt Q02297); assay: small molecules binding neuregulin-1 protein – biochemical, small-molecule microarray, fluorescence 635/667, psychiatric disease protein project, primary screen (AID 1075); conditions: NRG1 binding, 635 nm fluorescence, higher = more signal;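 note: score combines 667 nm spot fluorescence with signal to noise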
Sequence of Pro-neuregulin-1, membrane-bound isoform (Homo sapiens) (Q02297 whole entry, looked up, the tested form may be a part, canonical isoform): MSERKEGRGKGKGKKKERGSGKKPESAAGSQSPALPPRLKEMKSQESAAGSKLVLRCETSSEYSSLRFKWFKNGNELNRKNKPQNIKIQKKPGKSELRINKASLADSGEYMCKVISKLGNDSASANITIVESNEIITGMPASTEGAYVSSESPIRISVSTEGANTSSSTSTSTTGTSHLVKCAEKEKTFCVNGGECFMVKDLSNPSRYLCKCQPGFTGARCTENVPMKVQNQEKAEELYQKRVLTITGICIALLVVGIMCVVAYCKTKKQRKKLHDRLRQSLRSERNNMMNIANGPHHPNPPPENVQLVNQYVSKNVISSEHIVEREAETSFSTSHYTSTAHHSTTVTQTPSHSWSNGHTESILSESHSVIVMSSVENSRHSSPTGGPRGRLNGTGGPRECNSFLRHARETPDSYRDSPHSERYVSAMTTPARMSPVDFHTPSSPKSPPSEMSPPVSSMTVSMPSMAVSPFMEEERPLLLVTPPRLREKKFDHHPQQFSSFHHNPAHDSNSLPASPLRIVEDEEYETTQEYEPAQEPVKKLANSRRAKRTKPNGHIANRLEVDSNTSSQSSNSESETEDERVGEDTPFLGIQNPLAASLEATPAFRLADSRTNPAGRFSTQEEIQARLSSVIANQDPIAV

[7] = system: Neuregulin-1 EGF-like domain; assay: small molecules binding NRG1 EGF domain – biochemical, small-molecule microarray, 635 nm fluorescence, primary screen (AID 1081); conditions: higher = more signal;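 note: binding of the protein to compounds printed on small-molecule microarray slides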
[8] = FRG1 expression reporter modulators in myotubes – cell-based, C2C12 myotubes, firefly/Renilla luciferase, luminescence, FRG1 inhibition for FSHD, primary screen (AID 1084); conditions: FRG1 promoter luciferase, higher = more signal, called active from +8 up or from −8 down
[9] = small molecules captured by biotinylated probe aFST – biochemical, small-molecule microarray, fluorescence 635/667, stem cell growth factor project, primary screen (AID 1086); conditions: higher = more signal;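 note: score merges 667 nm fluorescence with signal-to-noise of each printed compound spot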
[10] = binders of probe aHhip on microarray, primary screen, stem cell growth factor project, biochemical, small-molecule microarray, fluorescence 635/667 (AID 1087); conditions: higher = more signal;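 note: score merges spot fluorescence at 667nm with spot signal to noise ratio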
[11] = system: PRMT1 (protein arginine N-methyltransferase 1); assay: small molecules binding arginine methyltransferase PRMT1 – biochemical, small-molecule microarray, 635 nm fluorescence, primary screen (AID 1088); conditions: higher = more signal;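 note: binding of Prmt1 protein to compounds spotted on small-molecule microarray slides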
[12] = growth effects on S. cerevisiae YJM789 – YJM789 clinical isolate, OD600, 24 h, basal, primary screen (AID 1089); conditions: higher = more signal, called active from +8 up or from −8 down;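 note: growth of clinical yeast isolate S. cerevisiae YJM 789 seeded 1000 cells per well; test concentration not given here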
[13] = S. pombe growth modifiers, basal conditions – strain 972, OD600, 24 h, no modulator, primary screen (AID 1090);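 note: basal condition with compound alone and no growth modifier present; test concentration not given here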; conditions: S. pombe 972 growth, higher = more signal, called active from +8 up or from −8 down
[14] = budding yeast growth modifiers under rapamycin – strain BY4716, OD600, 96 h, primary screen (AID 1091); note: test concentration not given here; conditions: S. cerevisiae BY4716 + rapamycin, higher = more signal, called active from +8 up or from −8 down
[15] = target: Torsin-1A-interacting protein 2 (Homo sapiens) (UniProt Q8NFQ8); assay: small molecules binding lysate-expressed LULL1 – cell lysate, human LULL1 lysate, 635/667 nm fluorescence, primary screen (AID 1092); conditions: small-molecule microarray, hLULL1 lysate binding, 635 nm fluorescence; higher = more signal;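 note: probe is lysate of COS7 cells overexpressing human LULL1; score merges per-feature 667 nm fluorescence with signal-to-noise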
Sequence of Torsin-1A-interacting protein 2 (Homo sapiens) (Q8NFQ8 whole entry, looked up): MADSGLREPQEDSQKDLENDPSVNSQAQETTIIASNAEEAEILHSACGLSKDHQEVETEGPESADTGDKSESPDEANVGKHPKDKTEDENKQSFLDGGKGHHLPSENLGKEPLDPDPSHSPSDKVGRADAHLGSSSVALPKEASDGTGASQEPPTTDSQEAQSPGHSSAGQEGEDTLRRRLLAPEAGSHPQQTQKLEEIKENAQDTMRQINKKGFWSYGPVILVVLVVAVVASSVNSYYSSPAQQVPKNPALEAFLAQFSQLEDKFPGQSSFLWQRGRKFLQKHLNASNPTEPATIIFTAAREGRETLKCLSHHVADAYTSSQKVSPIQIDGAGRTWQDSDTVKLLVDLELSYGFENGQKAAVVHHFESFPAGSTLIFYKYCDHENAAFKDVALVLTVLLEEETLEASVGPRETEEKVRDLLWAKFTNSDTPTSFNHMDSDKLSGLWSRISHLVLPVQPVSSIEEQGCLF

[16] = optical density change of DRC41 E. coli – strain DRC41, OD650, 24 h, E. coli filamentation project, primary screen (AID 1093);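 note: MC1000 strain lacking acrAB efflux and sulA so SOS filamentation is blocked; test concentration not given here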; conditions: E. coli DRC41 growth, higher = more signal, called active from +8 up or from −8 down
[17] = probe aLefty2 binding to arrayed compounds – biochemical, biotinylated probe, 635/667 nm fluorescence, primary screen (AID 1094); conditions: small-molecule microarray, higher = more signal;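 note: score merges spot fluorescence near 667 nm with spot signal-to-noise ratio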
[18] = system: Noggin (protein binding on small-molecule microarray); assay: small molecules binding Noggin protein – biochemical, 635/667 nm fluorescence, primary screen (AID 1095); conditions: 635 nm fluorescence, higher = more signal;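 note: score merges 667 nm feature fluorescence with signal to noise over triplicate slides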
[19] = target: Neurogenic locus notch homolog protein 3 (Homo sapiens) (UniProt Q9UM47); assay: small molecules binding NOTCH3 protein – biochemical, 635/667 nm fluorescence, primary screen (AID 1096); conditions: small-molecule microarray, 635 nm fluorescence, higher = more signal
[20] = probe aEGFR binding to arrayed compounds – biochemical, biotinylated probe, 635/667 nm fluorescence, primary screen (AID 1097); conditions: small-molecule microarray, higher = more signal;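 note: probe is a biotinylated anti-EGFR antibody binding compounds printed on slides; score combines fluorescence near 667 nm and signal to noise of each spot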

Row | Structure (SMILES) | composite z-score [1] | composite z-score [2] | composite z-score [3] | composite z-score [4] | composite z-score [5] | composite z-score [6] | composite z-score [7] | z-score [8] | composite z-score [9] | composite z-score [10] | composite z-score [11] | z-score [12] | z-score [13] | z-score [14] | composite z-score [15] | z-score [16] | composite z-score [17] | composite z-score [18] | composite z-score [19] | composite z-score [20]
1 | CN1C2C=C(c3ccc(CO)cc3)C(C3C(=O)N(C(N)=O)C(=O)C32)C1c1cccs1 (stereo not given) | 0.631 | 0.056 | -0.0566 | 0.0657 | -0.458 | 0.839 | 1.27 | 1.02 (inactive) | -0.221 | -0.0645 | 0.4 | 0.697 (inactive) | -1.74 (inactive) | 1.21 (inactive) | 0.813 | 1.22 (inactive) | -0.0774 | 0.198 | -0.25 | -0.0798
2 | C=C(COC)/C(=C/C[C@@H](OC(=O)c1ccncc1)c1ccc(OCCO)cc1)c1cc(C(=O)OC)ccc1OC | -0.202 | 0.984 | -0.0775 | 0.702 | 0.864 | 1.44 | 1.2 | -2.14 (inactive) | 0.238 | 0.219 | 1.57 | -1.08 (inactive) | -2.06 (inactive) | -1.83 (inactive) | 2.75 | 2.15 (inactive) | -0.0903 | 0.861 | 1.12 | -0.0129
3 | CCCNC(=O)[C@@]1(Sc2ccc(C)cc2)CC(=O)N(Cc2ccccc2Cl)[C@@H]1c1ccc(CO)cc1 | 0.295 | -0.106 | -0.0711 | 0.122 | 0.653 | -0.0272 | 1.3 | -3.75 (inactive) | 0.427 | -0.0672 | 1.33 | -1.08 (inactive) | -3.1 (inactive) | -2.53 (inactive) | 1.64 | 0.298 (inactive) | 0.0493 | 1.06 | 1.11 | -0.0082
4 | CC(C)N1CC=CC23O[C@@H]4/C=C\CCCOC(=O)C4[C@H]2C(=O)N(CCCCCO)[C@@H]3C1=O (stereo not given in full) | 0.378 | 2.29 | -0.226 | -1.52 | -2.17 | 1.16 | 0.665 | 0.561 (inactive) | -0.729 | 0.0176 | -2.15 | -0.927 (inactive) | -1.16 (inactive) | -0.693 (inactive) | -0.467 | 1.67 (inactive) | -0.208 | -1.65 | -1.89 | -0.364
5 | CCOC(=O)C[C@H]1[C@H](OC(=O)c2ccccc2-c2ccccc2)[C@@H](NC(=O)C2CCCCC2)c2cc(OCCCO)ccc2N1C(=O)c1ccccc1 | -0.43 | 0.0236 | -0.041 | 0.687 | 0.797 | 0.0516 | 0.652 | 0.404 (inactive) | 0.0322 | -0.0047 | 0.884 | 1.2 (inactive) | 0.543 (inactive) | 1 (inactive) | 0.928 | 2.19 (inactive) | -0.0498 | 0.203 | 0.352 | 0.232
